The source of these data is PubChem BioAssay.

Values joined by “and” are separate entries in the source; they are usually repeats but may differ in a detail not shown here. Identical values can stand only once. Active and inactive are the calls of the source.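 How the source made its calls, unless noted: active means at least 20% inhibition of 6-phosphogluconate dehydrogenase activity; inactive means the rest.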 Where a SMILES comes first, the peptide text is derived from it. Bridges are numbered along the chain shown (N, C = ends). [ ]: non-standard residue; d: D form. The star is where a group is joined. ξ: configuration not given here. ξDab(CH2SO3H) = NC(CCNCS(=O)(=O)O)C(=O)O; Octanoyl(6-Me) = CCC(C)CCCCC(=O)*; Dab = NCC[CH](N)C(=O)O

The target in experiment [1] is 6-phosphogluconate dehydrogenase, decarboxylating (Homo sapiens) (UniProt P52209). Put plainly: inhibition of human phosphogluconate dehydrogenase – biochemical, recombinant enzyme, NADPH absorbance, primary screen (AID 1159550). Conditions: recombinant 6PGD, NADPH absorbance 341 nm; at 10 µM; stronger effect = higher value.
Experiment [2] is described as follows: compounds altering viability of human ES cells (AID 493140; call rule not given here;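 further: cells exposed to compounds for four days before counting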). The following applies: human embryonic stem cell survival screen; stronger effect = higher value.
The nature of experiment [3]: stimulators of insulin release from INS-1E, primary screen, cell-based, 5 mM glucose, NPC library (AID 1117329;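 active means compound raises insulin release from rat beta cells at 5 mM glucose, no numeric limit stated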). Conditions: rat INS-1E insulin secretion, at 10 µM, stronger effect = higher value.
Experiment [4] can be described thus: growth inhibition of GSK3B-pretreated HCT116 cells – cell-based, CellTiter-Glo, 0.2 to 20 µM (AID 1117336;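 active means compounds lowering colon cancer cell viability after pretreatment blocking the GSK3B kinase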). Conditions: HCT116 viability after GSK3B inhibitor, at 20 µM, stronger effect = higher value. For orientation: Cellular ATP, detected with luciferase, serves as a proxy for viable cell number.
A short description of experiment [5]: inhibition of endothelial tube formation, primary screen, imaging, VEGF stimulated, CD31 staining, tube area, NPC library (AID 1117340;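 active means compound that reduces growth-factor-driven endothelial tube area in a mixed cell culture, no cutoff stated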). Conditions: VEGF-stimulated ADSC/ECFC co-culture, at 10 µM, stronger effect = higher value.
Experiment [6] in a line: GLP1 release stimulators, primary, NCI-H716, NPC library (AID 1117341;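 active means compound raises GLP1 secretion from the human gut endocrine cells, with no numeric limit stated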). Conditions: NCI-H716 cells, at 10 µM, stronger effect = higher value.
The nature of experiment [7]: HCT116 colon cancer cell growth inhibition, primary screen, CellTiter-Glo luminescence, NPC library (AID 1117342;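 active means compounds that lower survival of HCT116 colon cancer cells in the luminescence readout, no numeric limit stated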). The following applies: at 20 µM (top of the series).
Experiment [8] can be described thus: reduced SW480 viability measured with CellTiter-Glo, NPC library, primary (AID 1117343;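 active means compounds that lower viability of the colon cancer cells in the luminescence readout, with no numeric limit stated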). The following applies: CellTiter-Glo luminescence; at 20 µM (top of the series) unless noted.
A short description of experiment [9]: NPC library primary testing for decreased DLD-1 cell viability via CellTiter-Glo (AID 1117346;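 active means compounds that lower survival of DLD-1 colon cancer cells in the luminescence readout, no cutoff given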). The following applies: DLD-1 viability, CellTiter-Glo luminescence; at 20 µM (top of the series).
Experiment [10] is described as follows: EMT-state selective cytotoxicity in co-culture – imaging, PC-3E GFP, TEM4-18 mCherry, primary screen (AID 1345086;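 active means compounds killing one labelled cell type while sparing the other, by normalised counts and ratio limits, not self-fluorescent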;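 on all read-outs here: cells exposed to compound for 72 h before imaging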;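 on red/green cell ratio (normalised): normalised mesenchymal count divided by normalised epithelial count so high means epithelial killing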). Conditions: PC-3E GFP / TEM4-18 mCherry co-culture, imaging cell counts, at 1 µM; for red/green cell ratio (normalised): actives lie on both sides, counts scaled to control wells, 1 = unselective.
Experiment [11] in a line: MELAS cybrid and Rieske KO viability enhancers – cell-based, MELAS cybrids, Rieske KO mouse fibroblasts, CellTiter-Glo, primary screen (AID 1508586;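 active means mean z-score across replicates of 1.96 or higher in either the MELAS or the Rieske mutant cell line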;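 further: z relative to plate mean and SD of compound and empty wells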). The following applies: low glucose.
The target of experiment [12] is NAD(+) hydrolase SARM1 (Homo sapiens) (UniProt Q6SZW1). Description: blocking NAD cleavage by SARM1 SAM-TIR – cell lysate, NAD-Glo luminescence (AID 1508614;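 active means compound whose remaining NAD level is above about 45 nM, limit read from the data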). Conditions: SAM-TIR HEK293T lysate NADase, at 1 µM, stronger effect = higher value.
Experiment [13] addresses Mitogen-activated protein kinase 7 (Homo sapiens) (UniProt Q13164). Put plainly: Gal4-ERK5 driven luciferase induction – cell-based, HTS, primary screen (AID 1508626;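 active means luciferase signal above three times the same-plate solvent-only control wells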;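 further: luciferase driven by Gal4-ERK5 fusion binding five Gal4 sites before minimal TATA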). Conditions: HeLa Gal4-ERK5 transactivation, 18 h, at 5 µM, stronger effect = higher value.
Experiment [14] is described as follows: galactose survival enhancers in mitochondrial complex I cybrids – cell-based, galactose medium, ATP luminescence, primary screen (AID 1645843;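 active means z-score of at least 1.8 in each of two replicates, scored against plate mean and spread of sample wells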;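 further: positive z means more ATP and so rescue of galactose-driven cybrid death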). The following applies: complex I mutant cybrid cells, 72 h, stronger effect = higher value.
Experiment [15] can be described thus: modulation of C. elegans fzo-1 (AID 1259413; call rule not given here;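 further: fzo-1 mutant C. elegans worms in liquid wells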). Conditions: C. elegans fzo-1 modulator screen, mean read-out; stronger effect = higher value.
The nature of experiment [16]: viability loss with induced miR-34 in A549 – imaging, A549 dox-inducible miR-34, nuclei and caspase counts, primary screen (AID 1347080;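 active means compounds whose cell count with miR-34 switched on is under 0.7 times the count with it off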). The following applies: A549 miR-34 inducible, Hoechst nuclei count, 48 h.
Setting [17] is: measured here: epithelial PC-3E GFP cell survival.
Where [18] appears, read: measured here: mesenchymal TEM4-18 mCherry cell survival.
Setting [19] is: MELAS cybrid survival, CellTiter-Glo 48 h, stronger effect = higher value.
[20] abbreviates: Rieske KO mouse fibroblast survival, CellTiter-Glo 72 h.

6-phosphogluconate dehydrogenase, decarboxylating (Homo sapiens), sequence (P52209 whole entry, looked up): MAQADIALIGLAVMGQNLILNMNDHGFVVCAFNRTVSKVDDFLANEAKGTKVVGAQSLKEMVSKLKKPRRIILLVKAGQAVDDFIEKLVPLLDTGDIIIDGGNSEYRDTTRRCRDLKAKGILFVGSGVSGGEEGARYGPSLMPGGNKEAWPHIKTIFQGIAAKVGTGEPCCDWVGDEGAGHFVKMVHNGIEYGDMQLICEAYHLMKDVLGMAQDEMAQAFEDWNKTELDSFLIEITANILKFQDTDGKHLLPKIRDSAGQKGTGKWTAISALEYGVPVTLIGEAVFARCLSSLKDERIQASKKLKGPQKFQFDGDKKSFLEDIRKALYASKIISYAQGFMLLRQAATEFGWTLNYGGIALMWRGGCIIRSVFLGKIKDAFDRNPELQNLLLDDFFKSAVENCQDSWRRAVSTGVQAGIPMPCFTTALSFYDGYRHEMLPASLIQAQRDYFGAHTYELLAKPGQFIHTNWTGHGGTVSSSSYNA
NAD(+) hydrolase SARM1 (Homo sapiens), sequence (Q6SZW1 whole entry, looked up, the tested form may be a part): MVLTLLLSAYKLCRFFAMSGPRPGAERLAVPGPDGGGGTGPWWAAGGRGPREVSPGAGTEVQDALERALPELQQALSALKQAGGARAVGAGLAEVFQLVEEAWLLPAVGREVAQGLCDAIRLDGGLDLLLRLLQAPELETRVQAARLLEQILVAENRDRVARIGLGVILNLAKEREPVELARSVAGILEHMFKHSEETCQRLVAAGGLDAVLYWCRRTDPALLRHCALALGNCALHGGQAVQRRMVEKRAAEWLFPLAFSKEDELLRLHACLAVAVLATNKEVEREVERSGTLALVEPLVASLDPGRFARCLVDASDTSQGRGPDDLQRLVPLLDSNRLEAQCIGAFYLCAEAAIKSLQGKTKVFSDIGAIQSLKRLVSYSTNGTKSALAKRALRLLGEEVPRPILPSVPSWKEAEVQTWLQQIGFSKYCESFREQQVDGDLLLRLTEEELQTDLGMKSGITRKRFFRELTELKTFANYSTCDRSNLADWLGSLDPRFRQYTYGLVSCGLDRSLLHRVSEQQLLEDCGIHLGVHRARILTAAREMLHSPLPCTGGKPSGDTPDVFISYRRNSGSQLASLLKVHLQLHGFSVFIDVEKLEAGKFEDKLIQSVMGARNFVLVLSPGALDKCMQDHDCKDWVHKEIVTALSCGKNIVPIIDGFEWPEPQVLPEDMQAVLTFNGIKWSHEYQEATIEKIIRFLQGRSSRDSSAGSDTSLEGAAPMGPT
Mitogen-activated protein kinase 7 (Homo sapiens), sequence (Q13164 whole entry, looked up, the tested form may be a part): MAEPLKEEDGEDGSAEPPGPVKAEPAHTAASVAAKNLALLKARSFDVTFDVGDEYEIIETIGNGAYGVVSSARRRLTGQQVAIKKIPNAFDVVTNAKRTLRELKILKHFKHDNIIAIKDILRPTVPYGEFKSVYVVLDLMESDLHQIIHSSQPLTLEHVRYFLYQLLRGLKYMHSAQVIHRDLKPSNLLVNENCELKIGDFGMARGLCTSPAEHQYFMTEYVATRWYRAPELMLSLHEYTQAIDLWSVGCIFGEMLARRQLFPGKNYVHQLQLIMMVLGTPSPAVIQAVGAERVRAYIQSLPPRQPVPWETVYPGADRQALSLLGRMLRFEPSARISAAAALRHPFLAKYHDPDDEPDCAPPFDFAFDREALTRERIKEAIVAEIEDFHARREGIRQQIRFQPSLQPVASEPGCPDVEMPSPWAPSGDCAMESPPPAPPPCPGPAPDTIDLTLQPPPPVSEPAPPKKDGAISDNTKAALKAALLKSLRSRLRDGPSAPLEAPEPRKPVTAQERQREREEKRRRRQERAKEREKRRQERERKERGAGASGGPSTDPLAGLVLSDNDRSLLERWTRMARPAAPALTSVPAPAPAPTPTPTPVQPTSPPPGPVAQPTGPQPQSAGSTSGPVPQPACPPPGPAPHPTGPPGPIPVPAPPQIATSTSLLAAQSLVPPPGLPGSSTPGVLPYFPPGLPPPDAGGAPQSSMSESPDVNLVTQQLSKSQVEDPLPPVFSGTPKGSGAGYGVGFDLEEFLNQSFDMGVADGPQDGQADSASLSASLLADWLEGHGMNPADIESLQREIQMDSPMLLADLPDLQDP

For the compound `CC1=C2C(=COC(C)C2C)C(=O)C(C(=O)O)=C1O` (stereo unspecified), the inhibition (in general, the drop in the measured response relative to a control, in per cent) in experiment [1] is 10.6% (inactive).
The same measure, in the same setting: the value for `O=c1c(O)cccc2c([C@H]3Oc4cc(O)cc(O)c4C[C@H]3O)cc(O)c(O)c12` was 3.21% (inactive).
Still for that read-out and setting: the value for `CCC(C)CCCCC(=O)NC(CCNCS(=O)(=O)O)C(=O)NC(C(=O)NC(CCNCS(=O)(=O)O)C(=O)NC1CCNC(=O)C(C(C)O)NC(=O)C(CCNCS(=O)(=O)O)NC(=O)C(CCNCS(=O)(=O)O)NC(=O)C(CC(C)C)NC(=O)C(CC(C)C)NC(=O)C(CCNCS(=O)(=O)O)NC1=O)C(C)O` (stereo unspecified) ({Octanoyl(6-Me)}-[ξDab(CH2SO3H)]T[ξDab(CH2SO3H)][Dab][ξDab(CH2SO3H)]LL[ξDab(CH2SO3H)][ξDab(CH2SO3H)]T; lactam 4-C; configuration not given here) was 17.5% (inactive); that for `CC1(C)C(=O)C=C[C@]2(C)C3CC[C@@]4(C)[C@H](c5ccoc5)OC(=O)[C@H]5O[C@]54[C@]3(C)C(=O)C[C@@H]12` (stereo partly specified) was 1.03% (inactive).
Consider `CC(C)(C)c1ccc(C(O)CCCN2CCC(C(O)(c3ccccc3)c3ccccc3)CC2)cc1` (stereo unspecified), for which, in experiment [2], the survival was 3.75 (inactive). For the same compound, the insulin secretion stimulation in experiment [3] is 5.9% (inactive). The viability decrease in experiment [4] was 101% (active). Moreover, the tube area decrease in experiment [5] is 98.4% (active). The GLP1 secretion stimulation in [6] was 70% (active). Besides, in [7], the inhibition of viability was 102% (active). Further, the values for the viability decrease (inhibition) in experiment [8] and in experiment [9] were 142% (active) and 103% (active), respectively. Moreover, the red/green cell ratio (normalised) in [10] is 0.94 (inactive). Moreover, the normalised cell number in experiment [10] (setting [17]) stood at 1.26; in [10] (setting [18]), 1.18. Moreover, the z-score was -0.29 (inactive) and -0.00284 (inactive) in experiment [11] (setting [19]); 1.02 and 1.14 in experiment [11] (setting [20]); -1.31 (inactive) and 0.135 (inactive) in experiment [14]. For the same compound, the remaining NAD in experiment [12] was 10 nM (inactive). In addition, the luciferase signal in experiment [13] was 108 AU (inactive).
With `CC(C)CC(NC(=O)CN)C(=O)NC(Cc1ccccc1)C(=O)O` (stereo not drawn) (H-Gly-Leu-Phe-OH; configuration not given here), in experiment [1], the inhibition was 6.11% (inactive).
As for `O=C(O)COCCN1CCN(C(c2ccccc2)c2ccc(Cl)cc2)CC1` (stereo unspecified), the survival in experiment [2] is 20 (inactive). Also, in [3], the insulin secretion stimulation is 4.3% (inactive). Besides, in experiment [4], the viability decrease is -8.4% (inactive). In experiment [5], the tube area decrease was 2.5% (inactive). Moreover, in experiment [6], the GLP1 secretion stimulation was 1.4% (inactive). Moreover, in experiment [7], the inhibition of viability is 11.2% (inactive). Moreover, the viability decrease (inhibition) in experiment [8] is -6.6% (inactive); in [9] it was 8.8% (inactive). Further, the mean signal in [15] is 254 (inactive). Also, the red/green cell ratio (normalised) in [10] is 0.83 (inactive). In addition, the normalised cell number is 1.06 in experiment [10] (setting [17]) and 0.88 in experiment [10] (setting [18]). In addition, the z-score was -0.429 (inactive) and 0.214 (inactive) in experiment [11] (setting [19]); 0.813 and 0.142 in experiment [11] (setting [20]). The remaining NAD in experiment [12] was 10 nM (inactive). In addition, the luciferase signal in experiment [13] is 76 AU (inactive).
With `C#CC1(O)CCC2C3CCc4cc(O)ccc4C3CCC21C` (stereo unspecified), in experiment [1], the inhibition is 14.4% (inactive).
For the compound `CC(C)(C)CC(C)(C)c1ccc(OCCOCC[N+](C)(C)Cc2ccccc2)cc1`, the survival in experiment [2] is 0.167 (inactive). Moreover, the insulin secretion stimulation in experiment [3] is 4.2% (inactive). Further, in [4], the viability decrease was 102% (active). For the same compound, the tube area decrease in experiment [5] is 110% (active). In experiment [6], the GLP1 secretion stimulation was 89.6% (active). In experiment [7], the inhibition of viability was 103% (active). The viability decrease (inhibition) in experiment [8] is 145% (active); in experiment [9], 106% (active). For the same compound, the inhibition in experiment [1] was -3.07% (inactive). Further, the fold change in [16] (stronger effect = lower value, cell number ratio, induced over uninduced) is 0.798 (inactive) and 0.823 (inactive) and 0.768 (inactive); in [16] (measured here: relative caspase fold change +Dox/-Dox), 1.51 and 1.83 and 3.74. The cell count in [16] (measured here: total cells with miR-34 induction, stronger effect = lower value) is 2760 and 5310 and 8060; in experiment [16] (measured here: total cells without miR-34 induction), 3460 and 6450 and 10500. Further, the z-score in [11] (setting [19]) was -0.38 (inactive) and -2.14 (inactive); in experiment [11] (setting [20]), -0.151 and 1.32. Moreover, the remaining NAD in [12] is 13 nM (inactive). In addition, in experiment [13], the luciferase signal was 44 AU (inactive).
In the case of `COc1ccc(C(C)C(=O)c2ccc(O)cc2O)cc1` (stereo unspecified), the inhibition in experiment [1] is 10.6% (inactive).
